EWS-Fli block – EWS/Fli-driven NR0B1 reporter inhibitors, primary screen, A673 cells, NR0B1 luciferase, luminescence, MLPCN library. viability-normalised. inhibition, % at 12.6 µM. actives 0.67% (n = 350,000);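 active = mean inhibition of at least 50% after viability correction, with every replicate also passing that limit; inconclusive = mean reaches 50% but only one of two replicates passes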;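 also: firefly luciferase signal divided by Alamar Blue viability fluorescence both relative to DMSO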
miR122 inh – miR-122 Renilla sensor signal increase in Huh7, primary screen, miR-122 inhibitor project, cell-based, single point, plate reader; Huh7 miR-122 Renilla luciferase sensor, 48 h; neutral wells = 0, positive control = 100; activation (reporter increase), % at 12.5 µM; actives 0.3% (n = 340,000);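 active = mean replicate activation score at least 90 and every replicate individually at or above 90; inconclusive = only one of the two criteria met; inactive = neither criterion met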;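 also: higher luciferase means less miR-122 activity so hits act as miR-122 inhibitors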
C2C12 statin – suppressors of statin myotoxicity in C2C12 myotubes, primary screen, cell-based, single point, plate reader; C2C12 myotubes + simvastatin, ATP luminescence, 48 h; scaled: DMSO 0, geranylgeraniol control 100; rescue of ATP level, % at 7.49 µM; actives 0.78% (n = 330,000);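 active = mean ATP rescue above about 67%, or every replicate alone reaching that limit, limit read from the data, passing the limit was not always enough; inconclusive = no clear call, values can overlap the other calls; inactive = mean under the limit and some replicate under it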;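 also: myotubes were challenged with 10 µM simvastatin during compound exposure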
INS-1E GSIS act – GLuc luminescence reporter in INS-1E cells, primary screen for activators of glucose-dependent secretion of insulin | AID 743287, 2014 | actives 0.61% (n = 370,000) | activation, % at 16.6 µM | INS-1E GLuc reporter insulin secretion, 2-3 h;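 active = lowest replicate activation of at least 40%, so every replicate reaches that level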;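 also: 0% = median of neutral control wells and 100% = median of IBMX positive control wells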
HIV Env fusion – inhibitors of HIV-1 Env-driven cell-cell fusion, primary screen, HeLa-JRFL effector, CEM21 target cells, luciferase; inhibition, % at 12.3 µM; actives 1.1% (n = 360,000);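 active = mean replicate inhibition score of at least 50 and every replicate individually at or above 50; inconclusive = only one of the two criteria met; inactive = mean below 50 and not all replicates reaching 50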;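 also: 0% = plate neutral controls and 100% = maraviroc near 300 nM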
PAX8 inh HTS – inhibitors of PAX8-driven TPO luciferase reporter, primary screen, RMG-I cells, single concentration; SteadyGlo, 24 h; actives 1.2% (n = 360,000); inhibition, % at 12.6 µM;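 active = mean replicate inhibition at least 60% with every replicate also reaching 60%; inconclusive = only one of the two criteria is met; inactive = mean below 60% and not all replicates reaching 60%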;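 also: luciferase light reporting Pax8 driven TPO promoter activity; plate controls were median of neutral control wells for no effect and mitoxantrone controls for full effect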
The depositor's hits bear a star; ? = inconclusive; / = no result given; [ ] = another dose, or the depositor's remark. Rows were chosen to be rich in hits. Some 3.1% of all compounds tested hit in one or more screens of this group.

SMILES | EWS-Fli block | miR122 inh | C2C12 statin | INS-1E GSIS act | HIV Env fusion | PAX8 inh HTS
CC(C)NC(=O)Nc1ccc2c(c1)CC(=O)N([C@H](C)CO)C[C@H](C)[C@H](CN(C)S(=O)(=O)c1ccccc1)O2 | / | -6[16.7 µM] | -14 | 7 | 65*[16.7 µM] | -23
CO[C@@H]1CN(C)C(=O)c2ccc(NC(=O)Nc3ccccc3Cl)cc2OC[C@@H](C)N(S(=O)(=O)CC(F)(F)F)C[C@H]1C | 17 | / | 0 | -9 | / | 21
COc1ccc(C(C#N)=Cc2ccc(OC)c(OC)c2)cc1 | -43 | -10 | 0 | 80* | -29 | -49
O=S(=O)(c1ccccc1)N1CCCCN2[C@H](CO)[C@@H](c3ccc(-c4ccccc4F)cc3)[C@@H]2C1 | / | / | / | -23 | / | /
C[C@H]1CN([C@@H](C)CO)S(=O)(=O)c2ccc(-c3cccnc3)cc2O[C@@H]1CN(C)CC1CCOCC1 | 3 | 44[16.7 µM] | -7 | 2 | 13[16.7 µM] | -1
CN(Cc1ccccc1)C(=O)c1ccc(Nc2nc(C(N)Cc3ccc(C(F)(F)F)cc3)cs2)nc1 (configuration not stated) | 34 | -21 | -14 | 12 | 1 | 87*
COc1ccc(-c2nc(CCl)cs2)cc1OC | 0 | -4 | 1 | 62* | -13 | -22
COc1cc(C(=O)NC(=S)N(CCc2ccccc2)CCc2ccccc2)cc(OC)c1OC | / | 7 | -81 | -4 | 34 | 75*
CCCNC(=O)COc1ccc(C=O)cc1 | -5 | / | / | / | -11[16.7 µM] | -12
C=CCOc1c(Cl)cc(C(=S)N2CCCC2)cc1OCC | 58* | 39 | -4 | -24 | -37 | 43
CC(=O)Nc1cccc(-c2ccnc3c2CC(C)(C(=O)Nc2ccc(Cl)c(C(F)(F)F)c2)O3)c1 (configuration not stated) | 7 | 1 | 80* | -26 | -113 | ?
C[C@@H]1CN([C@@H](C)CO)C(=O)Cc2cc(NC(=O)Nc3cccc4ccccc34)ccc2O[C@H]1CN(C)S(=O)(=O)c1ccccc1 | 22 | 34[16.7 µM] | 21 | 2 | 5[16.7 µM] | 17
OC1CN=C2CCCc3c2n(c2ccc(Cl)cc32)C1 (configuration not stated) | / | -4 | -5 | / | -301 | /
O=C(N[C@@H]1CC[C@@H](CCn2cc(-c3ccccn3)nn2)O[C@H]1CO)c1ccncc1 | -9 | / | 1 | -3 | 11[16.7 µM] | -2
COc1ccc2c3c([nH]c2c1)[C@H](CO)N(C(=O)NC(C)C)CC31CCN(C(=O)c2ccncc2)CC1 | / | / | / | 3 | / | /
O=C1CC(C(=O)N(CC2CCCO2)C(C(=O)NC2CCCCC2)c2ccncc2)CS1 (configuration not stated) | / | -7 | -1 | 12 | 78* | /
CCC(NS(=O)(=O)c1c(C)[nH]c(=O)[nH]c1=O)C12CC3CC(CC(C3)C1)C2 (configuration not stated) | / | -9 | / | 3 | 80* | -1
COc1cc(/C=N/NC(=O)c2ccc(-n3cccc3)cc2)ccc1O | / | / | / | -14 | -39 | 72*
O=C(CSc1nc2ccccc2c(=O)n1Cc1ccc(F)cc1)NCc1cccs1 | -1 | / | / | 8 | 62* | 0
Cc1sc(NC(=O)Cc2ccc3c(c2)OCO3)nc1-c1ccc2c(c1)CCN2C(=O)c1ccccc1F | / | 5 | / | -16 | 74* | 15
COc1cc2nc(N(C)C)nc(N)c2cc1OC | / | -5 | 78* | / | / | /
Cc1nn(C)cc1C(=O)Nc1cc(Oc2ccc(Cl)cc2)cc([N+](=O)[O-])c1 | 10 | -5 | / | -12 | / | /
CNc1nc(Nc2ccccc2)nc(OCC(F)(F)F)n1 | -5 | / | / | 76* | -5 | -21
COc1ccc(S(=O)(=O)N(C)C[C@H]2Oc3c(NC(=O)Nc4ccccc4)cccc3C(=O)N([C@H](C)CO)C[C@H]2C)cc1 | 20 | -5[16.7 µM] | 78* | / | 1[16.7 µM] | 32
O=C(N=C1SC2CS(=O)(=O)CC2N1c1ccc(F)c(Cl)c1)C1CC1 (configuration not stated) | -7 | -3 | 1 | 42* | 0 | 6
SMILES | EWS-Fli block | miR122 inh | C2C12 statin | INS-1E GSIS act | HIV Env fusion | PAX8 inh HTS
CC(=O)N[C@H]1CC[C@H](CCNC(=O)C2CC2)O[C@@H]1CO | -2 | 3[16.7 µM] | -12 | -5 | -5[16.7 µM] | 10
C[C@@H]1CN([C@@H](C)CO)C(=O)c2cc(NC(=O)NC3CCCCC3)ccc2O[C@@H](C)CCCCO[C@@H]1CN(C)CC1CCCCC1 | 9 | -6[16.7 µM] | 4 | -19 | -3[16.7 µM] | 23
C[C@@H]1CN([C@@H](C)CO)S(=O)(=O)c2ccc(C3=CCCCC3)cc2O[C@@H]1CN(C)S(=O)(=O)c1ccc(F)cc1 | 16 | 15[16.7 µM] | -16 | 1 | 62*[16.7 µM] | /
CC(=O)N1[C@@H](CO)[C@H](c2ccccc2)C12CN(C(=O)c1ccc3c(c1)OCO3)C2 | -1 | / | / | 0 | / | /
CCOC(=O)CC1(C)N(S(=O)(=O)c2ccc(C)cc2)c2ccccc2N1S(=O)(=O)c1ccc(C)cc1 | -5 | / | / | / | 11 | -16
O=C(c1ccccc1NS(=O)(=O)c1ccc([N+](=O)[O-])cc1[N+](=O)[O-])N1O[C@@H]2C=C[C@H]1C2 | -11 | -3 | 3 | 49* | 12 | 10

Screening data: PubChem BioAssay, Broad Institute
